Results filed as inconclusive are left out. Active and inactive are the calls of the source. Unless noted, calls come from the whole dose curve; as a rule, active = well fitted curve in the direction sought with a large enough effect in the repeat runs; inconclusive = weak or mixed curves; inactive = no such curve, though single readings can be large; an effect the other way counts as inactive or inconclusive.
Legend:
[1] = target: Thyrotropin receptor (Homo sapiens) (UniProt P16473); experiment: qHTS assay to identify small molecule antagonists of the thyroid stimulating hormone receptor (TSHR) signaling pathway (AID 1259385; calls by dose curve; note: nearly all actives have a fitted effect of over 20% in size)
Method in brief: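 TSHR-HEK293 cells (800/well) plated 18 h, then compounds with Ro20-1724 and TSH at 1.5 ng/mL final, 30 min at room temperature. cAMP quantified by HTRF (cAMP-d2/anti-cAMP-cryptate, 1 h); 15 concentrations in triplicate.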

[2] = qHTS assay to identify small molecule agonists of the estrogen receptor alpha (ER-alpha) signaling pathway in the presence of an antagonist - cell viability counter screen (AID 1259386);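 note: series mostly up to about 92 µM; cells exposed to compounds for 22 h at 37 °C before the viability read; nearly all actives have a fitted effect of over 30% in size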
Method in brief: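 Cell viability in VM7Luc4E2 cells (endogenous full-length ER-alpha) measured by CellTiter-Fluor fluorescence in the same wells as the luciferase screen. Cells pre-cultured 5 days in charcoal-stripped serum, then treated 22 h with compounds at 15 concentrations plus 10.0nM ICI-182,780.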

[3] = target: Progesterone receptor (Homo sapiens) (UniProt P06401); experiment: qHTS assay to identify small molecule agonists of the progesterone receptor (PR) signaling pathway (AID 1346784; calls by dose curve; note: nearly all actives have a fitted effect of over 30% in size)
Method in brief: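 Agonist mode, quantitative HTS format in a HEK 293T line expressing a UAS-controlled beta-lactamase reporter; 16 hr compound exposure at 37C in 2% charcoal-stripped FBS, then LiveBLAzer B/G FRET fluorescence.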

[4] = target: Progesterone receptor (Homo sapiens) (UniProt P06401); experiment: qHTS assay to identify small molecule antagonists of the progesterone receptor (PR) signaling pathway (AID 1346795; active = well fitted inhibition curve with a large enough effect in the signal ratio in the repeat runs, not every such curve was filed as active; the % refers to the signal ratio)
Method in brief: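 HEK293T PR-UAS-bla reporter cells in charcoal-stripped serum (2%) received compound after a 6 hr settling period, followed by R5020 agonist at 1 nM final; 16 hr incubation preceded the FRET substrate step and fluorescence measurement.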

[5] = qHTS assay to identify small molecule antagonists of the progesterone receptor (PR) signaling pathway - cell viability counter screen (AID 1346798); note: series mostly up to about 92 µM; nearly all actives have a fitted effect of over 50% in size
Method in brief: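 Same-well multiplex: after 16 hr at 37C with compound and R5020 stimulation, HEK293T cells carrying a UAS-bla reporter received LiveBLAzer substrate (2 hr RT), then CellTiter-Glo (30 min RT) for luminescent viability.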

[6] = qHTS assay to identify small molecule agonists of the progesterone receptor (PR) signaling pathway - cell viability counter screen (AID 1346799; calls by dose curve; note: nearly all actives have a fitted effect of over 45% in size)
Method in brief: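 Counter screen for cytotoxicity: compound-treated PR-UAS-bla HEK293T cells (16 hr, 37C, 5% CO2) were assayed with CellTiter-Glo, luminescence measured after 30 min at room temperature.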

[7] = qHTS assay to identify small molecule antagonists of the TGF-beta/Smad signaling pathway - cell viability counter screen (AID 1346824); note: nearly all actives have a fitted effect of over 50% in size
Method in brief: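 SBE-bla HEK 293T cells, incubated overnight, then compound plus 0.25 ng/mL TGF-beta1 (stock added) for 5 hr at 37 C. Viability was read in the same wells by CellTiter-Glo luminescence after 30 min at room temperature.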

[8] = qHTS assay to identify small molecule agonists of the TGF-beta/Smad signaling pathway - cell viability counter screen (AID 1346829); note: top concentration of the series differs between compounds; nearly all actives have a fitted effect of over 45% in size
Method in brief: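 Compound-treated SBE-bla HEK 293T cells (5 hr, 37 C) were assessed for viability with CellTiter-Glo in parallel with the reporter read.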

[9] = qHTS assay to identify small molecule agonists of the TGF-beta/Smad signaling pathway (AID 1346859; active = well fitted activation curve with a large enough effect in the signal ratio in the repeat runs, not every such curve was filed as active; the % refers to the signal ratio; note: series mostly up to about 77 µM)
Method in brief: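 Smad-responsive beta-lactamase reporter cells (HEK 293T) received compounds from DMSO stocks after overnight attachment, were incubated 5 hr, then treated 2 hr with FRET substrate before dual-emission fluorescence measurement (405 nm excitation).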

[10] = Human pregnane X receptor (PXR) small molecule agonists, qHTS cell viability counter screen (AID 1346977); note: nearly all actives have a fitted effect of over 50% in size
Method in brief: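 Measures live-cell protease fluorescence (CellTiter-Fluor) in PXR-Luc HepG2 cells treated 24hr with compounds at 37C. Cells had 5hr to attach before pin transfer of DMSO solutions.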

[11] = Caspase-3/7 induction in HepG2 cells by small molecules, qHTS assay (AID 1346978); note: nearly all actives have a fitted effect of over 15% in size
Method in brief: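 Wild-type HepG2 cells, 2,000/well, settled 5 hr at 37 C and 5% CO2, then compound-treated for 17 hr; caspase-3/7 activity read by luminescent Caspase-Glo 3/7 after 30 min at room temperature.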

[12] = Caspase-3/7 induction in CHO-K1 cells by small molecules, qHTS cell viability counter screen (AID 1346979); note: nearly all actives have a fitted effect of over 35% in size
Method in brief: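 In the same wells as the caspase read, viability of compound-treated wild-type CHO-K1 cells was assessed using CellTiter-Fluor, added after 16hr at 37C and measured by fluorescence following 1hr further incubation.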

[13] = Caspase-3/7 induction in CHO-K1 cells by small molecules, qHTS assay (AID 1346980); note: nearly all actives have a fitted effect of over 15% in size
Method in brief: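 Wild-type CHO-K1 cells exposed to compounds for 17hr at 37 C, 5% CO2. Caspase-3/7 activity then measured by Caspase-Glo 3/7 luminescence after 30min at room temperature.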

[14] = Caspase-3/7 induction in HepG2 cells by small molecules, qHTS cell viability counter screen (AID 1346981); note: series mostly up to about 92 µM; nearly all actives have a fitted effect of over 30% in size
Method in brief: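 Wild-type HepG2 cells, 2,000/well, settled 5 hr at 37 C, 5% CO2 before compound addition. Viability read by CellTiter-Fluor fluorescence, reagent added after 16 hr compound exposure, then 1 hr at 37C, in the same wells as the caspase read.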

[15] = target: Nuclear receptor subfamily 1 group I member 2 (Homo sapiens) (UniProt O75469); experiment: Human pregnane X receptor (PXR) small molecule agonists, qHTS assay (AID 1346982); note: nearly all actives have a fitted effect of over 35% in size
Method in brief: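 PXR-Luc HepG2 reporter cells (CYP3A4-driven luciferase) in 5% charcoal-stripped FBS medium, plated 5 h before compound addition, then treated 24 h at 37C. Luciferase read by ONE-Glo luminescence after 30 min at room temperature.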

[16] = target: Thyrotropin-releasing hormone receptor (Homo sapiens) (UniProt P34981); experiment: qHTS assay to identify small molecule agonists of the thyrotropin-releasing hormone receptor (TRHR) signaling pathway (AID 1346891; calls by dose curve; note: series mostly up to about 58 µM)
Method in brief: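 Agonist-mode calcium mobilisation screen: TRHR-transfected HEK293 cells cultured overnight (18 h), dye-loaded for 2 h at 37 °C, exposed to compounds, and monitored by fluorescence for 3 min.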

[17] = target: Thyrotropin-releasing hormone receptor (Homo sapiens) (UniProt P34981); experiment: qHTS assay to identify small molecule antagonists of the thyrotropin-releasing hormone receptor (TRHR) signaling pathway (AID 1346877; active = well fitted inhibition curve with a large enough effect in the repeat runs, not every such curve was filed as active; note: series mostly up to about 51 µM)
Method in brief: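 TRHR-expressing HEK293 cells loaded with calcium dye for 2 h at 37 C; compounds pre-incubated 5 min at room temperature before TRH challenge at 1 nM final. Intracellular calcium fluorescence read kinetically for 3 min; 15 concentrations in triplicate.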

Measured: Potency

Nuclear receptor subfamily 1 group I member 2 (Homo sapiens), sequence (O75469 whole entry, looked up): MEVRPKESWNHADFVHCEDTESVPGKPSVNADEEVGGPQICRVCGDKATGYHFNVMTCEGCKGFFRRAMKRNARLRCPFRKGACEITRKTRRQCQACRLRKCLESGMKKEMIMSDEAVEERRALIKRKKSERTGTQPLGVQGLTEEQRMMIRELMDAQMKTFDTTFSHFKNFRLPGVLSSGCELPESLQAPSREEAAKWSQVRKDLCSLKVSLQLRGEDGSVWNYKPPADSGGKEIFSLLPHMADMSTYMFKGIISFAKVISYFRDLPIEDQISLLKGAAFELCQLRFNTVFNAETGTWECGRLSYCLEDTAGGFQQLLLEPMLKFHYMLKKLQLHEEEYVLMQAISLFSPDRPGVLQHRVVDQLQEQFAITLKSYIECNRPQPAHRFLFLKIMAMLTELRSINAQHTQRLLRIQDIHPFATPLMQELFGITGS
Thyrotropin receptor (Homo sapiens), sequence (P16473 whole entry, looked up): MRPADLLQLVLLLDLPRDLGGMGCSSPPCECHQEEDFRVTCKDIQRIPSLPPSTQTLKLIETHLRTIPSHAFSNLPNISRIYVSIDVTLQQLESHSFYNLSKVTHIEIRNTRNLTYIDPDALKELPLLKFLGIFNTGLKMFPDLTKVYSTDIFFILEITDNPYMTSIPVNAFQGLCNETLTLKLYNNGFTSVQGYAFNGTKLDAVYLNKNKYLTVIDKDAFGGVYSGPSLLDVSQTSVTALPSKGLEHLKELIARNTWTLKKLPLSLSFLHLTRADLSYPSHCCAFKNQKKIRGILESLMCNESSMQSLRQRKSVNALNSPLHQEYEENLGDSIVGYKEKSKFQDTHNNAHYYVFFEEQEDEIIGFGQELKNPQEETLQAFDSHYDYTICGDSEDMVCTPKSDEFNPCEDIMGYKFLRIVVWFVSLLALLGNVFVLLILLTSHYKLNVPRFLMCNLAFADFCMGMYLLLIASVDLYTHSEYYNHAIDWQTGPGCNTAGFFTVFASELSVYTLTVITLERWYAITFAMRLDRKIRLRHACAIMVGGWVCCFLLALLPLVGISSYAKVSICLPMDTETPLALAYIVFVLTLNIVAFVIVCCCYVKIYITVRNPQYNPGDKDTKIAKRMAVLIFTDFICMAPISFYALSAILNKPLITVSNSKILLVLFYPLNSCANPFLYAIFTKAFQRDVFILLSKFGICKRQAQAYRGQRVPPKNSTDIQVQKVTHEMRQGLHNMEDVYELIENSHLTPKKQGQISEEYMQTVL
Thyrotropin-releasing hormone receptor (Homo sapiens), sequence (P34981 whole entry, looked up): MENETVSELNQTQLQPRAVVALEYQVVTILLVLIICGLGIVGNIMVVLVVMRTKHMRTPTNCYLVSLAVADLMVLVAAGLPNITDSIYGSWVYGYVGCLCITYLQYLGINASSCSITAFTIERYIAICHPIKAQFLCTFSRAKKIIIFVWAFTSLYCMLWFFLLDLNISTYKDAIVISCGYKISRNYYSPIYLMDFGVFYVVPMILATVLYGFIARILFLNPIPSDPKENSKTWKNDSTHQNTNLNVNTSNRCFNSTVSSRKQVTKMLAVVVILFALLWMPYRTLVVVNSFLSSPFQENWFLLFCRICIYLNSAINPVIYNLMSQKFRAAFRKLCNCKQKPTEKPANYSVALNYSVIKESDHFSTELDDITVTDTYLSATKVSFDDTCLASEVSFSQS
Progesterone receptor (Homo sapiens), sequence (P06401 whole entry, looked up): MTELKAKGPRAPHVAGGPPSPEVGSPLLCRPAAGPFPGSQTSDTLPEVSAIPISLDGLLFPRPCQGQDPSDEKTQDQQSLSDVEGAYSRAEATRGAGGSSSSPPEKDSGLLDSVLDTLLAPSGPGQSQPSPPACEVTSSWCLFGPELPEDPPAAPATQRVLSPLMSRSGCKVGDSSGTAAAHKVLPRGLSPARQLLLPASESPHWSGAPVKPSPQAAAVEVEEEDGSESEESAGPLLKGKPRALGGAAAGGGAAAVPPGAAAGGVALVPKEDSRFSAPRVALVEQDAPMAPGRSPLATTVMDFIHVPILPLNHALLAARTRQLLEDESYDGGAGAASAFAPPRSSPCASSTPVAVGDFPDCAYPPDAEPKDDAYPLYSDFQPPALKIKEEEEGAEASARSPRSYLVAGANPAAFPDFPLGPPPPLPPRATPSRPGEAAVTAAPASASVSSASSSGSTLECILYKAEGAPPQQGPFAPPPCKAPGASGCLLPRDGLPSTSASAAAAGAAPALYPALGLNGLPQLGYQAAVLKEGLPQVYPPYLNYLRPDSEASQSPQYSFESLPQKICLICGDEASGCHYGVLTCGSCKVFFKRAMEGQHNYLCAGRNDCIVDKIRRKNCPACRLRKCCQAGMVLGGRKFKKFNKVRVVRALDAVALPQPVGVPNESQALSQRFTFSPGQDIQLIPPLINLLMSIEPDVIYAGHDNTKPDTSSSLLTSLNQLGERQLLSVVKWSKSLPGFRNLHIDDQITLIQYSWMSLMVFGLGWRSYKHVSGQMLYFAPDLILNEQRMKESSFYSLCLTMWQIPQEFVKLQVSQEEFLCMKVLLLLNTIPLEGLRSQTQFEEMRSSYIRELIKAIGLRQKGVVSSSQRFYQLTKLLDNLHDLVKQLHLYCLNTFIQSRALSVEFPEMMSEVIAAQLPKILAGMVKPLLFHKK

CCOC(=O)C(Cl)C(C)=O (stereo not drawn)
not listed: [16] | [17]
inactive: all other assays above

CCCCCCC#N
not listed: [8] | [17]
inactive: all other assays above

O=C(O)COc1ccc(Cl)cc1
not listed: [9] | [12]
inactive: all other assays above

c1ccoc1
not listed: [8] | [16]
inactive: all other assays above

C=COC(C)=O
not listed: [16] | [17]
inactive: all other assays above

CCCCCCCCCCOC(=O)c1ccccc1C(=O)OCCCCCCCCCC
not listed: [16] | [17]
inactive: all other assays above

Brc1ccc(Oc2ccccc2)cc1
not listed: [5] | [15]
inactive: all other assays above

COC(=O)c1cncn1C(C)c1ccccc1 (stereo not drawn)
not listed: [6] | [8] | [16] | [17]
inactive: all other assays above

ClCCCCBr
not listed: [6]
inactive: all other assays above

CC/C(=N\OC/C=C/Cl)C1=C(O)CC(C2CCOCC2)CC1=O (stereo not drawn)
not listed: [8] | [16] | [17]
inactive: all other assays above

Source: PubChem BioAssay (Tox21)
